Measured values reported in PubChem BioAssay (NCI).
About 83,000 compounds went through this panel and 20% of them were active in at least one assay; those are over-represented in the sample as a whole.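 Values shown are percent growth following 48 h exposure of cells in 96-well plates to a single concentration of compound; below 10 was considered active.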 Unmarked numbers belong to inactive results. Active and inactive are the calls of the source.

What was measured:
Test in all cases: NCI-60 one-dose screen, 48 h (100 = growth as untreated, 0 = no growth, -100 = all killed)
Conditions in all cases: 10 µM unless noted
NCI-H23 lung = test system: NCI-H23 lung
NCI-H226 lung = test system: NCI-H226 lung
NCI-H322M lung = test system: NCI-H322M lung
NCI-H460 lung = test system: NCI-H460 lung
NCI-H522 lung = test system: NCI-H522 lung
A549/ATCC NSCLC = test system: A549/ATCC NSCLC
786-0 renal = test system: 786-0 renal
COLO 205 colon = test system: COLO 205 colon
DU-145 prostate = test system: DU-145 prostate
K-562 leukemia = test system: K-562 leukemia
MALME-3M melanoma = test system: MALME-3M melanoma
MDA-MB-231 breast = test system: MDA-MB-231 breast
RXF 393 renal = test system: RXF 393 renal
SF-268 CNS = test system: SF-268 CNS
SF-295 CNS = test system: SF-295 CNS
SF-539 CNS = test system: SF-539 CNS
UACC-257 melanoma = test system: UACC-257 melanoma
M14 melanoma = test system: M14 melanoma
HOP-62 NSCLC = test system: HOP-62 NSCLC
HOP-92 NSCLC = test system: HOP-92 NSCLC

| SMILES | growth (NCI-H23 lung) | growth (NCI-H226 lung) | growth (NCI-H322M lung) | growth (NCI-H460 lung) | growth (NCI-H522 lung) | growth (A549/ATCC NSCLC) | growth (786-0 renal) | growth (COLO 205 colon) | growth (DU-145 prostate) | growth (K-562 leukemia) | growth (MALME-3M melanoma) | growth (MDA-MB-231 breast) | growth (RXF 393 renal) | growth (SF-268 CNS) | growth (SF-295 CNS) | growth (SF-539 CNS) | growth (UACC-257 melanoma) | growth (M14 melanoma) | growth (HOP-62 NSCLC) | growth (HOP-92 NSCLC) |
| --- | --- | --- | --- | --- | --- | --- | --- | --- | --- | --- | --- | --- | --- | --- | --- | --- | --- | --- | --- | --- |
| O=C(CN1C(=O)/C(=C/c2ccccc2F)SC1=S)N1CCOCC1 | 89.1% | 66.5% | 90.3% | 102% | -83.2% (active) | 95.5% | 74.9% | 98.5% | 56.3% | 19.2% | 51.8% | 92% | 71.8% | 99.1% | 108% | 82.3% | 89.6% | 79.4% |  |  |
| O=C(NN1C(=O)/C(=C/C=C/c2ccc([N+](=O)[O-])o2)SC1=S)c1ccccc1O | -86.1% (active) | -71.2% (active) | -63% (active) | -55.7% (active) | -90.7% (active) | -58.2% (active) | -89.5% (active) | -82.1% (active) | -100% (active) | 7.19% (active) | -95% (active) | -93.1% (active) | -94.5% (active) | -81.4% (active) | -48.2% (active) | -100% (active) | -85% (active) | -81.3% (active) |  |  |
| O=c1c2ccccc2nc(-c2ccccc2)n1/N=C/c1ccc2ccccc2c1 | 68.2% | 53.3% |  | 8.58% (active) | 63.1% | 41.8% | 53% | 58.2% | 55.8% | 26.7% | 59% |  | 81.2% | 49.9% | 46.8% | 27.2% | 49.3% | 57.2% | 55.7% | 79.7% |
| COc1ccc(/C=C/c2n(Cc3ccc4ccccc4c3)c3ccccc3[n+]2Cc2ccc3ccccc3c2)cc1 | -92.2% (active) | -45% (active) |  | -85.6% (active) | -91% (active) | -88.5% (active) | -85.7% (active) | -86.8% (active) | -93.1% (active) | 1.11% (active) | -85.7% (active) | -86.5% (active) | -74.7% (active) | -80.5% (active) | -95.8% (active) | -95.5% (active) | -91.7% (active) | -88.3% (active) | -76.4% (active) |  |
| COc1cc2oc(-c3cccc(C(=O)Nc4ccc(Cl)cc4)c3)cc(=O)c2c(OCCNC(=O)[C@H](CCC(=O)OC(C)(C)C)NC(=O)OC(C)(C)C)c1OC | 106% | 95.9% |  | 101% | 89% | 92.8% | 93.4% | 117% | 108% | 81.5% | 106% | 85.4% | 84.3% | 81.8% | 94.5% | 87.8% | 107% | 106% | 95.3% | 84.2% |
| O=C(COc1ccc(NC(=O)Nc2ccc(Cl)c(Cl)c2)cc1)N=Nc1c(O)[nH]c2ccc([N+](=O)[O-])cc12 | 62.1% | 90.1% |  | 3.51% (active) | 61.1% | 62.4% | 53.7% | 14.3% | 64.8% | 25.1% | 77.9% | 37% | 75.4% | 84.3% | 53.1% | 1.4% (active) | 67.6% | 34.4% | 76.4% | 94% |
| CN1CCc2c(sc3ncnc(N/N=C/c4ccc(Cl)cc4Cl)c23)C1 | 12.2% | -59.8% (active) |  | 10.1% | -34.3% (active) | 31.4% | -93.9% (active) | -48% (active) | 36.1% | -21.5% (active) | -62.4% (active) |  | -41.8% (active) | 35.8% | 32.4% | -94.6% (active) | -12.3% (active) | -81.4% (active) | 27.1% | -47.2% (active) |
| CC(=O)OC[C@@]1(C)C2CC[C@]3(C)C(CC=C4C5CC(C)(C)CC[C@]5(C(=O)Nc5ccc(Br)cc5)CC[C@]43C)[C@@]2(C)C[C@@H](OC(C)=O)[C@@H]1OC(C)=O (some centres not stated) | 45.6% | 45.2% |  | 17% | 45.6% | 38.9% | 51.2% | 43.8% | 49% | 19.2% | 55.9% | 62.3% | 72.8% | 66.1% | 26.8% | 38.7% | 20% | 52.6% | 38.5% | 54.7% |
